# Bioassay records deposited in PubChem BioAssay by National Center for Advancing Translational Sciences (NCATS).
# Sampled rows, rich in hits. Any-hit rate of the full collection: about 22%.
# Pf growth 96h: Primary qHTS for delayed death inhibitors of the malarial parasite plastid, 96 hour incubation | P. falciparum luciferase reporter growth, 96 h | Potency, µM (titrated, usually from 28.7 µM), for inactives: at the highest dose activity change, negative = inhibition, most hits filed as inhibitors | 6.9% of 320,000 active; further: potency means the concentration at half of the fitted maximal effect; on the % scale 0 is the no-effect control and ±100 the full control effect
#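 Cell-based qHTS: luciferase-tagged P. falciparum in erythrocytes (2% hematocrit, 0.05% parasitemia final) incubated with compounds for 96 hours, 37 C, 5% CO2; luciferase detection reagent then added and luminescence measured.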
# LmPK inhibitor: qHTS Assay for Inhibitors of Leishmania Mexicana Pyruvate Kinase (LmPK); 0.37% of 290,000 active; purified LmPK, Kinase-Glo ATP luminescence, 1 h; Q27686; Potency, µM (doses to about 57.5 µM), without a hit: top-dose activity change, negative = inhibition, usual class: inhibitors; further: potency means the concentration at half of the fitted maximal effect; on the % scale 0 is the no-effect control and ±100 the full control effect
# Target sequence (Q27686 whole entry, looked up): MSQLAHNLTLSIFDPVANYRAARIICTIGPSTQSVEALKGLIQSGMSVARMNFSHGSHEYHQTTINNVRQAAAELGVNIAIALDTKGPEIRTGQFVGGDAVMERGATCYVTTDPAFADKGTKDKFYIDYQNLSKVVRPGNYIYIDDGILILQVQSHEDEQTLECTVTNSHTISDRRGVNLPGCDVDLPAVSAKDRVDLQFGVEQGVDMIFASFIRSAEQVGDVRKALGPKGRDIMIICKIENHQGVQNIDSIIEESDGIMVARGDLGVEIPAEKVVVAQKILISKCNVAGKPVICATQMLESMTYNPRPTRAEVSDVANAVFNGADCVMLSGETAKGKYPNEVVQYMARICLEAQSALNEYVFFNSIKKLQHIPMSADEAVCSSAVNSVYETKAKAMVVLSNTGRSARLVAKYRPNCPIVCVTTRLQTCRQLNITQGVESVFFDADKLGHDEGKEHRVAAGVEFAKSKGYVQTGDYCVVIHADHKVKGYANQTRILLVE
#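 In 50 mM imidazole pH 7.2 with 7 mM MgCl2, LmPK (0.1 nM) turned over PEP (0.5 mM) and ADP (0.1 mM) for 1 h at room temperature. Luciferase read-out of ATP.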
# Pf growth 48h: Primary qHTS for delayed death inhibitors of the malarial parasite plastid, 48 hour incubation; P. falciparum luciferase growth in erythrocytes, 48 h; Potency, µM (doses to about 28.7 µM), for the others: at the top dose activity change, negative = inhibition, actives largely listed as inhibitors; 5.9% of 310,000 active; further: potency means the concentration at half of the fitted maximal effect; on the % scale 0 is the no-effect control and ±100 the full control effect
#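 Firefly luciferase activity from engineered P. falciparum reports growth; inhibitors lower the luminescent signal. Cultures contained 2% hematocrit erythrocytes at 0.1% final parasitemia.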
# Cycloheximide cs: Cycloheximide Counterscreen for Small Molecule Inhibitors of Shiga Toxin; max response, %; 12% of 300,000 active; cell reporter, cycloheximide protein synthesis inhibition counterscreen; in the data active means max response mostly above about 13%, no sharp cut-off; inactive means mostly below about 14%; further: read at 38.3 µM for the half of the compounds with a filed dose; 0% is about no effect
# Shiga toxin inh: A qHTS for Small Molecule Inhibitors of Shiga Toxin. Vero cells, Shiga toxin protein synthesis inhibition reporter. AID 2315, 2010. inhibition, % at 38.7 µM. 9.2% of 290,000 active; in the data active means inhibition mostly above about 28%, no sharp cut-off; inactive means mostly below about 43%; further: 0% is about no effect
# An asterisk follows results filed as active; ? = inconclusive; . = no result shown; [ ] = remark or other dose. Unless noted, the call rests on the fitted dose curve; in most records, active means well fitted inhibition curve with a large enough effect; inconclusive means small, poorly fitted or top-dose-only effect, or another doubt; inactive means no such curve, though single readings can be large or run the other way.
SMILES,Pf growth 96h,LmPK inhibitor,Pf growth 48h,Cycloheximide cs,Shiga toxin inh
COCCN=C1NN=C(c2ccc(C)c([N+](=O)[O-])c2)CS1,134%,-3%,185%,47*,63*
COc1ccc(C(=O)N/C(=C/c2cccs2)C(=O)NC(C)(C)C)cc1OC,1%,1%,-16%,1,-15
O=C(CNC(=O)c1ccc2c(c1)OCO2)N/N=C/c1cccc([N+](=O)[O-])c1,51%,-4%,4%,11,31
Cc1cc(C(=O)COC(=O)c2ccc(Br)o2)c(C)n1Cc1ccco1,48%,2%,72%,52*,97*
O=C1Nc2cc(S(=O)(=O)N3CCCC3)ccc2N2CCCC12 (configuration not stated),-17%,1%,17µM*,4,-12
CSc1c(CC(=O)Nc2ccccc2)n(C)c2ccccc12,?,3%,10µM*,-2,-11
O=C(Nc1nc(-c2ccccc2)cs1)c1cccs1,177%,5%,4%,88*,123*
Fc1ccc(NC(=S)N/N=C/c2cccc(Br)c2)c(F)c1,?,12%,.,5,-11
COc1ccc(-c2cc(-c3n[nH]c(=S)n3-c3cc(OC)ccc3OC)[nH]n2)cc1,16%,?,-4%,-6,-10
O=C(COc1cccc(Cl)c1)Nc1ccc(N2CCOCC2)cc1,-7%,6%,.,-2,4
COc1ccc(N2C(=O)CC(Sc3n[nH]c(-c4ccccc4)n3)C2=O)cc1 (configuration not stated),?,11%,-22%,-2,11
COc1ccc(C(=O)NCc2nnc(SC)n2Cc2ccccc2)cc1,24%,7%[11.5 µM],-12%,7,-15
CC(C)CCOc1ccc(C(=O)N2CCCC2C(=O)O)cc1 (configuration not stated),?,-4%,-1%,9,-13
Cc1ccc(NC(=O)c2cccs2)cc1NC(=O)c1ccccc1Cl,11%,2%,4%[0.00184 µM],5,4
CC(=O)Nc1cccc(/C(C)=N/NC(=O)c2ccc(O)cc2)c1,34%,-2%,21%,31*,52
O=c1[nH]c2cc(C(F)(F)F)c(N3CCOCC3)cc2n(CP(=O)(O)O)c1=O,16%,.,12%,-3,-4
CC(C)(C)n1nnnc1CN1CCN(C(c2ccccc2)c2ccccc2)CC1,-13%,-2%,5.2µM*,10,4
Cc1cc(/C=C(\C#N)C(=O)Nc2ccc(Cl)cc2)c(C)n1-c1ccc(N2CCOCC2)c([N+](=O)[O-])c1,7.4µM*,-4%,12µM*,-4,-3
COc1ccc2nc3oc(C(=O)Nc4ccc(OC)c(OC)c4)cc3cc2c1,-1%,22µM*,.,-1,-1
O=Nc1ccc(NOC(=O)c2ccccc2)cc1,6%,13µM*,62%,44*,47*
CN(C)CCNc1ccc(-c2nn(C)c(=O)c3ccccc23)cc1[N+](=O)[O-],45%,0%,-3%,1,-14
CC1C(=O)N2CCCc3cc(NC(=O)C(=O)NCc4ccccn4)cc1c32 (configuration not stated),-5%,.,-13%,.,.
O=C(CN1CCN(C(=O)c2ccc(-c3nc4ccccc4s3)o2)CC1)Nc1ccc(F)cc1,13µM*,.,12µM*,.,.
CCCOc1ccc2c(c1)C(=NN=C(N)N)c1cc(OCCC)ccc1-2,5%,9%,0.66µM*,-4,-6
Cc1sc2c(c1C)C(c1ccc(C(C)(C)C)cc1)=NCC(=O)N2CC(=O)Nc1nccs1,10µM*,1%,?,-2,-11
Cc1oc(-c2ccc(-c3ccccc3)cc2)nc1CN1CCN(CC(=O)N(C)C)CC1,-5%,2%,0%,52*,108*
COc1ccc(CCNC(=S)NC(=O)c2cccc([N+](=O)[O-])c2)cc1OC,-8%,-3%,45%,-3,6
Cc1nc2ccc(NC(=O)c3cccc(C(F)(F)F)c3)cc2o1,2%,8%,10%,21*,60
Oc1ccccc1/C=N/N1CCN(c2ccccn2)CC1,42%,-4%,86%,37*,90*
COCCN(C(=O)COC(=O)c1cnc(C)cn1)c1c(N)n(Cc2ccccc2)c(=O)[nH]c1=O,-2%,.,23%,.,.
